Assay outcomes as filed in PubChem BioAssay.
Pf apPOL block: Pf-apPOL inhibitors, biochemical, fluorescence; 210,000 compounds, 0.25% hits; Recombinant Pf-apPOL, molecular beacon fluorescence, 1.5 h; inhibition, % at 10 µM; Plasmodium falciparum apicoplast DNA polymerase (apPOL)
mHTT-CaM PPI inh: mutant huntingtin-calmodulin interaction inhibitors – biochemical, AlphaScreen, primary screen; AlphaScreen His-mHTT/GST-CaM binding, luminescence; 190,000 compounds, 3.6% hits; P42858; inhibition, % at 15 µM;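 also: 0% = both proteins with DMSO and 100% = one protein alone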
Starred values were filed as active, the others as inactive; nt = no result given; + = active, no number. A selection: hits, their analogues and other compounds. The true share with any hit is near 3.5%. Rule as the data show it: active = inhibition above about 50%; inactive = the rest.

SMILES | Pf apPOL block | mHTT-CaM PPI inh
O=C(Nc1ccccc1NC(=O)c1cccs1)c1cccs1 | -8.4 | -6.5
CC(=O)Nc1nc(C)c(-c2csc(Nc3ccccn3)n2)s1 | -1.1 | 54.0*
O=C1CC(Nc2ccc(F)cc2)C(=O)N1Cc1ccccc1 (stereo unspecified) | 0.1 | -5.9
Cc1nc(C)c(C(=O)N2CCCC2c2nc(-c3ccc(F)cc3F)no2)s1 (stereo unspecified) | -4.8 | -0.5
O=C(CSc1cn(Cc2ccccc2Cl)c2ccccc12)N1CCOCC1 | -6.4 | 36.0
O=[N+]([O-])c1cc(Br)c2nsnc2c1Br | -6.4 | 29.9
CCOC(=O)C(C#N)=CNN(C)c1cccc(F)c1C#N | 0.2 | nt
CC1=NN(C(=O)c2ccccc2F)C(O)(c2ccc(Cl)cc2)C1 (stereo unspecified) | -1.7 | 11.0
O=C1Nc2ccccc2/C1=N\N1CCN(C2c3ccccc3-c3ccccc32)CC1 | nt | +
Cc1ccc(NC(=O)CSc2nnc(-c3ccco3)c(-c3ccco3)n2)cc1C | 7.5 | 93.0*
NCCNC(=O)/C(=C1\Nc2ccc([N+](=O)[O-])cc2N1)[N+](=O)[O-] | 2.9 | 63.0*
COc1ccc(NC(=O)Nc2ccccc2I)cc1OC | -12.6 | 0.2
Nc1c(S(=O)(=O)O)cc(Br)c2c1C(=O)c1ccccc1C2=O | -0.1 | 39.0
CCCn1cc2c3c(cccc31)CN(C(=O)COc1ccccc1)CC2 | -1.3 | 50.4*
COc1ccc(/C=C2/SC(N3CCCCC3)=NC2=O)c(OC)c1 | 0.0 | 16.0
Cc1ccc(C)c(S(=O)(=O)NCCC2CCN(C(=O)c3ccccc3)CC2)c1 | 9.6 | 46.6
Cc1c(NC(=O)Cc2ccccc2)cccc1-c1nc2ccccc2s1 | -0.7 | -1.7
Cc1nnc2cc(N3CCN(Cc4csc5c4CCCC5)CC3)cnn12 | 2.7 | 27.9
O=C1c2ccccc2C(=O)c2c1oc1c3c(ccc21)OCN(Cc1ccco1)C3 | -4.8 | 93.0*
CC(C)=CCOc1ccc2c3c(c(=O)oc2c1)CCC3 | -4.8 | -3.0
O=C(NCCC1=CCCCC1)C1CCCN(c2cc(-n3cccn3)ncn2)C1 (stereo unspecified) | -3.2 | -5.2
CCN(CC)C(=O)Cn1cc(/C=C2\C(=O)NC(=O)N(c3cccc(C)c3C)C2=O)c2ccccc21 | -4.9 | 56.0*
O=C(CSc1n[nH]c(-c2ccccc2)n1)Nc1ccccc1[N+](=O)[O-] | -0.9 | 12.0
O=C(c1cccs1)N1CCCC(OCc2ccc(C(F)(F)F)cc2)C1 (stereo unspecified) | -1.7 | 50.6*
O=C(NCC1CCN(C(=O)COc2ccccc2)CC1)c1ccccc1C(F)(F)F | -3.4 | -7.2
SMILES | Pf apPOL block | mHTT-CaM PPI inh
Cc1ccnc(NC(=O)CSc2nc(C)cc(C)n2)c1 | -0.8 | -2.0
N#Cc1ccc(C(=O)Nc2nnc3ccccn23)cc1 | -4.7 | 33.4
Cc1cccc(-n2cnc3cc(C(=O)N4CCc5ccccc54)ccc32)c1 | 28.5 | 67.0*
Cc1c(CC(=O)Nc2ccccc2)sc2ccccc12 | -3.1 | nt
O=C(Nc1ccc(-c2nc3ccccc3s2)c(O)c1)c1ccccc1 | 97.0* | -13.1
COc1ccc(-n2nc3ccc(NC(=O)c4cc(OC)c(OC)c(OC)c4)cc3n2)cc1 | 1.7 | -8.0
COc1cccc2c1Oc1[nH]c(-c3ccc(OC)c(OC)c3OC)nc(=S)c1C2 | 0.0 | 7.7
CC(C)=CC1C(CN)C1(C)C (stereo unspecified) | -5.1 | 96.0*
CCOC(=O)C(=O)N1CCN(C(=O)C2CC2c2ccccc2)CC1 (stereo unspecified) | -5.1 | -6.1
NCCSc1[nH]ncc1[N+](=O)[O-] | nt | 1.0
Cc1ccc(O)c(N=Cc2ccc(Cl)c([N+](=O)[O-])c2)c1 | -0.2 | 23.0
CCOc1ccccc1NC(NC(=O)c1ccco1)C(=O)c1ccc(Cl)cc1 (stereo unspecified) | -4.4 | 43.0
CCOc1ccc(N2COc3ccc(F)cc3C2)cc1 | 1.7 | 59.0*
